From PubChem BioAssay
The source made the active and inactive calls.

What was measured:
[1] = E. coli DRC41 culture turbidity changes, primary screen, E. coli filamentation inducer project, strain DRC41, OD650, 48 h (AID 1152);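 further: E. coli MC1000 strain DRC41 lacking acrAB efflux pump and sulA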; settings: E. coli DRC41 (acrAB sulA), higher = more signal, called active from +8 up or from −8 down
[2] = small-molecule binders of probe aLefty1, primary screen, biochemical, small-molecule microarray, 635/667 nm fluorescence (AID 1153); settings: higher = more signal;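 further: score merges spot fluorescence with signal-to-noise ratio from the scanned slide images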
[3] = PSAC antagonists in infected red cells, primary screen, cell-based, P. falciparum Indochina, OD700, 1 h (AID 1154); settings: P. falciparum Indochina infected RBC osmotic lysis, higher = more signal, called active from +8 up or from −8 down
[4] = PSAC antagonists in infected red cells, primary screen, cell-based, P. falciparum Indochina, OD700, 2 h (AID 1155);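 further: lysis reports solute entry through the parasite surface anion channel PSAC; channel blockers reduce lysis of infected cells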; settings: P. falciparum Indochina infected erythrocytes, osmotic lysis OD700; higher = more signal, called active from +8 up or from −8 down
[5] = osmotic lysis modulators in infected erythrocytes, primary screen, PSAC antagonist project, cell-based, P. falciparum Indochina, OD700, 3 h (AID 1156); settings: higher = more signal, called active from +8 up or from −8 down
[6] = PSAC antagonists in infected red cells, primary screen, cell-based, P. falciparum Indochina, OD700, 18 h (AID 1157); settings: P. falciparum Indochina infected erythrocytes, osmotic lysis OD700, 18 h; higher = more signal, called active from +8 up or from −8 down
[7] = modulators of S6 phosphorylation in cells, primary screen, cell-based, A549, cytoblot, luminescence, serum-stimulated (AID 1158); settings: A549 phospho-S6 cytoblot, 5 h, higher = more signal;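 further: serum-stimulated A549 lung adenocarcinoma cells; signal is phosphorylated S6 detected by cytoblot immunostaining with HRP secondary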
[8] = molecular target: NADPH oxidase 2 (Homo sapiens) (UniProt P04839); assay: NOX2-dependent H2O2 signal modulators, primary screen, NOX inhibitor project, cell-based, HEK293-NOX2, PMA-stimulated, Amplex Red fluorescence (AID 1159); settings: 45 min, higher = more signal, called active from +8 up or from −8 down; further: test concentration not given here
NADPH oxidase 2 (Homo sapiens), sequence (P04839 whole entry, looked up): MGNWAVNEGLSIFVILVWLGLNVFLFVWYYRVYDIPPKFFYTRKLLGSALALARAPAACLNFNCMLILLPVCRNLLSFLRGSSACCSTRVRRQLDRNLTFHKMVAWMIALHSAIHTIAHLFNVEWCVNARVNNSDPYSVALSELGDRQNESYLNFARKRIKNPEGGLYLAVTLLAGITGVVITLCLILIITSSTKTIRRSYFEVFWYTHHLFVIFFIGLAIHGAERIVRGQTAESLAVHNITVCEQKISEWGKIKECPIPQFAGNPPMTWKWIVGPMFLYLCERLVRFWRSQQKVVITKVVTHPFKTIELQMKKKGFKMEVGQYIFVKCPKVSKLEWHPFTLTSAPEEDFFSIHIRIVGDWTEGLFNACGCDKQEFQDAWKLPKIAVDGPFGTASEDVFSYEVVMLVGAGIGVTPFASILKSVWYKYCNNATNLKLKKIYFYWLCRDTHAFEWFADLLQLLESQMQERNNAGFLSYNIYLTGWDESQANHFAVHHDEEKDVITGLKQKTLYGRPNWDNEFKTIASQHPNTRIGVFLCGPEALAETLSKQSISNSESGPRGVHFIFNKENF

[9] = molecular target: NADPH oxidase 4 (Homo sapiens) (UniProt Q9NPH5); assay: NOX4-dependent H2O2 signal modulators, primary screen, NOX inhibitor project, cell-based, HEK293-NOX4, tetracycline-induced, Amplex Red fluorescence (AID 1160); settings: 45 min, higher = more signal, called active from +8 up or from −8 down
NADPH oxidase 4 (Homo sapiens), sequence (Q9NPH5 whole entry, looked up): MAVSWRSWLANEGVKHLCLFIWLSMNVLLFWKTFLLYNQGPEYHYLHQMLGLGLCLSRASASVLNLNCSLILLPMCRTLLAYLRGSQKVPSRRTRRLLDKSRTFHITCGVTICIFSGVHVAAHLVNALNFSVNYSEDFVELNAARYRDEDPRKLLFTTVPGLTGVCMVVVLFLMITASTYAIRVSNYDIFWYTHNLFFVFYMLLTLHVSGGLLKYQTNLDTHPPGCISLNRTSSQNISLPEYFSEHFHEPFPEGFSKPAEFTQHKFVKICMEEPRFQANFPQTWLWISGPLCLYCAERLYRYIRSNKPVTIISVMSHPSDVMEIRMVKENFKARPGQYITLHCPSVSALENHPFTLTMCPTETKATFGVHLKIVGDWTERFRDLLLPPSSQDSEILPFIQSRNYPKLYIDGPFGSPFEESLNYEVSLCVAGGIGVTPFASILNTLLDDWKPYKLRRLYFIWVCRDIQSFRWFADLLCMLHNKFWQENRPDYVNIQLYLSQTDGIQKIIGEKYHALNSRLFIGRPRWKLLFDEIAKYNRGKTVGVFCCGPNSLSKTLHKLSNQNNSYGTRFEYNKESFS

[10] = molecular target: NADPH oxidase 5 (Homo sapiens) (UniProt Q96PH1); assay: NOX5-dependent H2O2 signal modulators, primary screen, NOX inhibitor project, cell-based, HEK293-NOX5, Amplex Red fluorescence (AID 1161); settings: HEK293-NOX5, ionomycin, 45 min, higher = more signal
NADPH oxidase 5 (Homo sapiens), sequence (Q96PH1 whole entry, looked up): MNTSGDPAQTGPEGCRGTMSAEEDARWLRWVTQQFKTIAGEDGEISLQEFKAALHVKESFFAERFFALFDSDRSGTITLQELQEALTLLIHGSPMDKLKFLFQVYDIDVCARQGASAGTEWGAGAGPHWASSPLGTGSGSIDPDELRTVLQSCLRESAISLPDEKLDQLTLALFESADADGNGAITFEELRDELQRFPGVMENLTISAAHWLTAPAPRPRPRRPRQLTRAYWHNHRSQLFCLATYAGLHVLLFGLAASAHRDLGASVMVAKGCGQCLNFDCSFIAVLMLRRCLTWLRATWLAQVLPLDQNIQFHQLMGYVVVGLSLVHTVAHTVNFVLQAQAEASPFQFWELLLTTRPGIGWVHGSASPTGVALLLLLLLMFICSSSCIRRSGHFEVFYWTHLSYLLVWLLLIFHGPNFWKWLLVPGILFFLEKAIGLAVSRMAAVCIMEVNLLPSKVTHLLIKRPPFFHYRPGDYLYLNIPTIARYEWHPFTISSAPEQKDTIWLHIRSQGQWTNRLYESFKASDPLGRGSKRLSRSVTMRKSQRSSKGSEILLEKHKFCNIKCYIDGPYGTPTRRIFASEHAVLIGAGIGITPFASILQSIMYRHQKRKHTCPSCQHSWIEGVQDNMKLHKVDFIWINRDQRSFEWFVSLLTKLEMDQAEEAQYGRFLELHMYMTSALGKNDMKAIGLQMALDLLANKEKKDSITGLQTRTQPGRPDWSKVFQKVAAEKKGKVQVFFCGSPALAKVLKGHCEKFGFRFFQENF

[11] = A549 cell viability effects, profiling panel, calcein-AM fluorescence, 48 h, basal (AID 1162); settings: higher = more signal; further: test concentration not given here
[12] = adipocyte viability effects, profiling panel, cell-based, 3T3-L1 adipocytes, calcein-AM fluorescence, 48 h, basal (AID 1163); settings: 3T3-L1 adipocytes viability, higher = more signal; further: test concentration not given here
[13] = HepG2 cell viability effects, profiling panel, calcein-AM fluorescence, 48 h, basal (AID 1164); settings: higher = more signal; further: test concentration not given here
[14] = MM1S cell viability effects, profiling panel, calcein-AM fluorescence, 48 h, basal (AID 1165); settings: higher = more signal;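 further: viability of MM1S multiple myeloma cells under basal unstimulated conditions; test concentration not given here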
[15] = basal RPMI8226 viability, no added stimulus, profiling panel, cell-based, calcein-AM fluorescence, 48 h, PK04 Diversity Set (AID 1166); settings: RPMI8226 myeloma viability, higher = more signal;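 further: cells grown under basal conditions without added stimulus; test concentration not given here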
[16] = basal HepG2 mitochondrial membrane potential changes, profiling panel, cell-based, JC-1 fluorescence, 24 h, 100 nL compound (AID 1167); settings: higher = more signal; further: test concentration not given here
[17] = basal 3T3-L1 adipocyte mitochondrial potential changes, profiling panel, cell-based, JC-1 fluorescence, 3T3-L1 adipocytes, 24 h, 100 nL compound (AID 1168); settings: JC-1 mitochondrial fluorescence, higher = more signal, called active from +8 up or from −8 down; further: test concentration not given here
[18] = basal RPMI8226 mitochondrial membrane potential changes, profiling panel, cell-based, JC-1 fluorescence, 24 h, 100 nL compound (AID 1169); settings: RPMI8226 myeloma, JC-1 mitochondrial potential fluorescence, higher = more signal; further: test concentration not given here
[19] = basal MM1S mitochondrial membrane potential changes, profiling panel, cell-based, JC-1 fluorescence, 24 h, 100 nL compound (AID 1170); settings: higher = more signal; further: test concentration not given here
[20] = A549 lung cancer cell viability effects, profiling panel, resazurin fluorescence, 24 h, PK04 Diversity Set (AID 1171); settings: higher = more signal, called active from +8 up or from −8 down; further: test concentration not given here

## CCCN1C(=O)[C@]2(COC(c3ccc(OCCCO)cc3)=N2)Cc2ccccc21
[1]
  z-score: -0.516 (inactive)
[2]
  composite z-score: 0.0927
[3]
  z-score: 16.9 (active)
[4]
  z-score: 2.23 (inactive)
[5]
  z-score: 2.31 (inactive)
[6]
  z-score: 0.741 (inactive)
[7]
  z-score: -0.0824
[8]
  z-score: -0.248 (inactive)
[9]
  z-score: -0.0403 (inactive)
[10]
  z-score: -1.42
[11]
  z-score: -0.78
[12]
  z-score: 0.585
[13]
  z-score: 0.302
[14]
  z-score: -1.6
[15]
  z-score: -0.688
[16]
  z-score: -0.0681
[17]
  z-score: -0.919 (inactive)
[18]
  z-score: 0.391
[19]
  z-score: 0.148
[20]
  z-score: 0.212 (inactive)

## CCOC(=O)[C@H]1C[C@H]2O[C@@]23C[C@H]1C(=O)N1CCCC1[C@@H]3O[Si](C)(C)C(C)(C)C (stereo not given in full)
[1]
  z-score: -0.954 (inactive)
[2]
  composite z-score: -0.0573
[3]
  z-score: 1.35 (inactive)
[4]
  z-score: 0.23 (inactive)
[5]
  z-score: 0.183 (inactive)
[6]
  z-score: 0.158 (inactive)
[7]
  z-score: -0.67
[8]
  z-score: 1.05 (inactive)
[9]
  z-score: 0.302 (inactive)
[10]
  z-score: -1.7
[11]
  z-score: -0.486
[12]
  z-score: 0.729
[13]
  z-score: -0.154
[14]
  z-score: -0.337
[15]
  z-score: -0.5
[16]
  z-score: -0.625
[17]
  z-score: -0.166 (inactive)
[18]
  z-score: -0.366
[19]
  z-score: 0.193
[20]
  z-score: -0.456 (inactive)

## N[C@@H](Cc1ccccc1)Cn1cc(-c2ccccc2)nn1
[1]
  z-score: -2.54 (inactive)
[2]
  composite z-score: 0.271
[3]
  z-score: 5.12 (inactive)
[4]
  z-score: 0.745 (inactive)
[5]
  z-score: 0.0287 (inactive)
[6]
  z-score: 0.53 (inactive)
[7]
  z-score: -0.209
[8]
  z-score: 0.659 (inactive)
[9]
  z-score: 0.45 (inactive)
[10]
  z-score: 0.448
[11]
  z-score: -0.192
[12]
  z-score: -0.711
[13]
  z-score: -0.0622
[14]
  z-score: -1.57
[15]
  z-score: -0.0672
[16]
  z-score: 1.18
[17]
  z-score: 0.399 (inactive)
[18]
  z-score: -0.515
[19]
  z-score: 0.137
[20]
  z-score: 0.837 (inactive)

## COc1c(C)cc(-c2cc3c(c(-c4ccc(Oc5ccccc5)cc4)n2)[Si](C(C)C)(C(C)C)OC3)cc1C
[1]
  z-score: -1.42 (inactive)
[2]
  composite z-score: 0.13
[3]
  z-score: 0.219 (inactive)
[4]
  z-score: 0.603 (inactive)
[5]
  z-score: 0.392 (inactive)
[6]
  z-score: 0.63 (inactive)
[7]
  z-score: -0.817
[8]
  z-score: -0.445 (inactive)
[9]
  z-score: 0.722 (inactive)
[10]
  z-score: -0.958
[11]
  z-score: -0.342
[12]
  z-score: -0.616
[13]
  z-score: 0.285
[14]
  z-score: -0.66
[15]
  z-score: -0.11
[16]
  z-score: -1.3
[17]
  z-score: -0.528 (inactive)
[18]
  z-score: 0.103
[19]
  z-score: 0.0963
[20]
  z-score: 0.624 (inactive)

## O=C1C2C=CC(C(O)c3ccc(F)cc3)N(Nc3ccccc3)C2C(=O)N1c1ccccc1 (stereo not given)
[1]
  z-score: -0.789 (inactive)
[2]
  composite z-score: 0.374
[3]
  z-score: 10.2 (active)
[4]
  z-score: 2.02 (inactive)
[5]
  z-score: 0.0089 (inactive)
[6]
  z-score: 1.24 (inactive)
[7]
  z-score: -0.931
[8]
  z-score: -1.77 (inactive)
[9]
  z-score: -3.42 (inactive)
[10]
  z-score: -1.96
[11]
  z-score: 0.257
[12]
  z-score: -1.66
[13]
  z-score: -0.114
[14]
  z-score: 0.561
[15]
  z-score: -0.149
[16]
  z-score: -1.58
[17]
  z-score: -0.0708 (inactive)
[18]
  z-score: -0.0118
[19]
  z-score: -1.01
[20]
  z-score: -0.111 (inactive)

## CCCCCN1CC=CC23O[C@@H]4/C=C\CCCOC(=O)C4[C@H]2C(=O)N(CCCCCCO)[C@@H]3C1=O (stereo not given in full)
[1]
  z-score: 2.24 (inactive)
[2]
  composite z-score: -0.146
[3]
  z-score: 2.25 (inactive)
[4]
  z-score: 0.753 (inactive)
[5]
  z-score: -0.387 (inactive)
[6]
  z-score: 0.158 (inactive)
[7]
  z-score: 5.32
[8]
  z-score: 0.876 (inactive)
[9]
  z-score: 0.243 (inactive)
[10]
  z-score: 1.75
[11]
  z-score: 1.26
[12]
  z-score: 2.1
[13]
  z-score: 1.54
[14]
  z-score: 1.37
[15]
  z-score: 1.97
[16]
  z-score: 0.482
[17]
  z-score: -0.462 (inactive)
[18]
  z-score: 0.521
[19]
  z-score: -1.09
[20]
  z-score: 0.4 (inactive)

## CCCNC(=O)[C@@H]1c2ccccc2C(=O)N(Cc2ccccc2)[C@H]1c1ccc(CO)cc1
[1]
  z-score: -0.731 (inactive)
[2]
  composite z-score: -0.0508
[3]
  z-score: 1.36 (inactive)
[4]
  z-score: -0.325 (inactive)
[5]
  z-score: 1.41 (inactive)
[6]
  z-score: 0.0842 (inactive)
[7]
  z-score: 0.0533
[8]
  z-score: -0.802 (inactive)
[9]
  z-score: -1.63 (inactive)
[10]
  z-score: -2.53
[11]
  z-score: 0.756
[12]
  z-score: 1.38
[13]
  z-score: 0.817
[14]
  z-score: -0.183
[15]
  z-score: 0.502
[16]
  z-score: 2.12
[17]
  z-score: -1.28 (inactive)
[18]
  z-score: -0.681
[19]
  z-score: -0.549
[20]
  z-score: 0.528 (inactive)

## COc1ccc(CCNC(=O)[C@@H]2c3ccccc3C(=O)N(Cc3ccc(OC(F)(F)F)cc3)[C@H]2c2ccc(CO)cc2)cc1
[1]
  z-score: -0.989 (inactive)
[2]
  composite z-score: -0.291
[3]
  z-score: 4.16 (inactive)
[4]
  z-score: 0.385 (inactive)
[5]
  z-score: 2 (inactive)
[6]
  z-score: 0.623 (inactive)
[7]
  z-score: -0.404
[8]
  z-score: -1.69 (inactive)
[9]
  z-score: -0.245 (inactive)
[10]
  z-score: -3.56
[11]
  z-score: 0.843
[12]
  z-score: 0.614
[13]
  z-score: -1.01
[14]
  z-score: -2.39
[15]
  z-score: -1.99
[16]
  z-score: 1.14
[17]
  z-score: -0.0731 (inactive)
[18]
  z-score: 0.118
[19]
  z-score: -0.23
[20]
  z-score: 0.619 (inactive)

## COc1ccc(CCNC(=O)[C@@]2(Sc3ccc(C)cc3)CC(=O)N(Cc3ccccc3Cl)[C@@H]2c2ccc(CO)cc2I)cc1
[1]
  z-score: 0.265 (inactive)
[2]
  composite z-score: 0.198
[3]
  z-score: 9.86 (active)
[4]
  z-score: 0.902 (inactive)
[5]
  z-score: 1.53 (inactive)
[6]
  z-score: 0.231 (inactive)
[7]
  z-score: 0.0671
[8]
  z-score: 1.54 (inactive)
[9]
  z-score: -1.54 (inactive)
[10]
  z-score: 1.32
[11]
  z-score: 0.507
[12]
  z-score: -1.07
[13]
  z-score: 0.334
[14]
  z-score: -1.41
[15]
  z-score: -1.54
[16]
  z-score: 0.167
[17]
  z-score: -0.0114 (inactive)
[18]
  z-score: -0.474
[19]
  z-score: -1.96
[20]
  z-score: -0.478 (inactive)
